The record followed here is PubChem BioAssay (NCI).

Compounds without any hit were thinned out: in the full panel of roughly 79,000, 15% have a hit. Values without a mark were called inactive. Active and inactive are the calls of the source. No stated cut-off is given here; in the data, active means growth inhibition above about 70%; inactive means the rest.

Experiment [1] is described as follows: NCI Yeast Anticancer Drug Screen. Data for the rad50 strain (AID 155).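 Further: 0% = growth of vehicle-only cultures of the same strain.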 The note with it: S. cerevisiae rad50 strain growth inhibition, active compounds read high. In a few lines:
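Compounds were tested on a yeast strain with an engineered DNA damage repair alteration; the reported value is growth inhibition normalised to vehicle treatment.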

Experiment [2] in a line: NCI Yeast Anticancer Drug Screen. Data for the mec2-1 strain (AID 157). The note with it: S. cerevisiae mec2-1 strain, active compounds read high. In a few lines:
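Readout is yeast growth inhibition, normalised to vehicle-treated controls, in the mec2-1 strain exposed to compound.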

Experiment [3] is described as follows: NCI Yeast Anticancer Drug Screen. Data for the sgs1 mgt1 strain (AID 161).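 Further: 0% = growth of cultures given vehicle only.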 The following applies: S. cerevisiae sgs1 mgt1 strain, active compounds read high. In outline: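 Yeast cells carrying a defined DNA-repair defect were exposed to test compounds. Growth inhibition was measured relative to vehicle-treated controls.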
The nature of experiment [4]: NCI Yeast Anticancer Drug Screen. Data for the cln2 rad14 strain (AID 165).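 Further: 0% = growth equal to vehicle treated cultures.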 The following applies: S. cerevisiae cln2 rad14 strain, active compounds read high. In a few lines: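 Relative to vehicle controls, growth inhibition of compound-treated cln2 rad14 yeast was recorded.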
Experiment [5] is described as follows: NCI Yeast Anticancer Drug Screen. Data for the bub3 strain (AID 167). The following applies: S. cerevisiae bub3 mutant strain, active compounds read high. In a few lines: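 Growth of a checkpoint-deficient yeast mutant is measured after compound exposure. Values represent inhibition relative to vehicle.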
Experiment [6] can be described thus: NCI Yeast Anticancer Drug Screen. Data for the mlh1 rad18 strain (AID 175). The following applies: S. cerevisiae mlh1 rad18 strain growth inhibition, active compounds read high. In a few lines:
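Test agents were incubated with a yeast strain of defined genotype (DNA damage repair defect). Inhibition of growth was derived by comparison with vehicle-exposed cultures.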

[7] abbreviates: at 5.0 µM (retest, dose inferred, filed as 0.5).
Where [8] appears, read: at 50.0 µM (retest, dose inferred, filed as 5.0).

For the compound `CCCCCCCCCCCCCCCc1ccc(C(=O)C[n+]2ccccc2)cc1`, the growth inhibition in experiment [1] (setting [7]) was 29%; in experiment [1] (setting [8]), 96% (active); in experiment [1] (at 50.0 µM), 85.8% (active); in experiment [2] (setting [7]) it was 23%; in experiment [2] (setting [8]), 98% (active); in experiment [2] (at 50.0 µM), 89.7% (active). In addition, the growth inhibition in experiment [3] (setting [7]) is 44%; in experiment [3] (setting [8]), 98% (active); in experiment [3] (at 50.0 µM), 87.7% (active); in experiment [4] (setting [7]), 22%; in experiment [4] (setting [8]), 81% (active); in experiment [4] (at 50.0 µM), 54%. Moreover, the growth inhibition in experiment [5] (setting [7]) was 28%; in experiment [5] (setting [8]), 98% (active); in experiment [5] (at 50.0 µM), 85.2% (active); in experiment [6] (setting [7]), 32%; in experiment [6] (setting [8]) it was 97% (active); in experiment [6] (at 50.0 µM), 83% (active).
In the case of `O=C1c2ccccc2Cc2cccc(Cl)c21`, the growth inhibition was 15% in experiment [1] (setting [7]); 72% (active) in experiment [1] (setting [8]); 88.5% (active) in experiment [1] (at 50.0 µM); 6% in experiment [2] (setting [7]); 15% in experiment [2] (setting [8]); 24.3% in experiment [2] (at 50.0 µM). The growth inhibition in experiment [3] (setting [7]) is 4%; in experiment [3] (setting [8]) it was 13%; in experiment [3] (at 50.0 µM) it was 28.6%; in experiment [4] (setting [7]), 0%; in experiment [4] (setting [8]), 5%; in experiment [4] (at 50.0 µM) it was 17.4%. The growth inhibition in experiment [5] (setting [7]) is 1%; in experiment [5] (setting [8]), 19%; in experiment [5] (at 50.0 µM), 13.8%; in experiment [6] (setting [7]), 2%; in experiment [6] (setting [8]) it was 17%; in experiment [6] (at 50.0 µM), 33%.
Turning to `CCOc1ccc(C(CN2CCOCC2)C(C)=O)cc1OC` (stereo not given), the growth inhibition in experiment [1] (setting [7]) was -3%; in experiment [1] (setting [8]), 30%; in experiment [1] (at 50.0 µM) it was 72.5% (active); in experiment [2] (setting [7]), -27%; in experiment [2] (setting [8]) it was 68%; in experiment [2] (at 50.0 µM), 77.7% (active). The growth inhibition is -4% in experiment [3] (setting [7]); 30% in experiment [3] (setting [8]); 74.7% (active) in experiment [3] (at 50.0 µM); 0% in experiment [4] (setting [7]); 28% in experiment [4] (setting [8]); 45.4% in experiment [4] (at 50.0 µM). Further, the growth inhibition is -8% in experiment [5] (setting [7]); 81% (active) in experiment [5] (setting [8]); 78.7% (active) in experiment [5] (at 50.0 µM); -18% in experiment [6] (setting [7]); 86% (active) in experiment [6] (setting [8]); 63.8% in experiment [6] (at 50.0 µM).
`CC1(C=O)CCC23COC4(CCC5C6(C)CCC(OC7OCC(OC8OC(CO)C(O)C(OC9OC(CO)C(O)C(O)C9O)C8OC8OCC(O)C(O)C8O)C(O)C7OC7OC(CO)C(O)C(O)C7O)C(C)(C)C6CCC5(C)C4(C)CC2O)C3C1` (stereo not given): the growth inhibition in experiment [1] (setting [7]) is 22%; in experiment [1] (setting [8]) it was 93% (active); in experiment [1] (at 50.0 µM), 66.8%; in experiment [2] (setting [7]), 14%; in experiment [2] (setting [8]) it was 96% (active); in experiment [2] (at 50.0 µM), 85.2% (active). The growth inhibition in experiment [3] (setting [7]) is 9%; in experiment [3] (setting [8]) it was 96% (active); in experiment [3] (at 50.0 µM), 88.2% (active); in experiment [4] (setting [7]), 18%; in experiment [4] (setting [8]), 94% (active); in experiment [4] (at 50.0 µM) it was 86.2% (active). The growth inhibition was 16% in experiment [5] (setting [7]); 97% (active) in experiment [5] (setting [8]); 87.1% (active) in experiment [5] (at 50.0 µM); 22% in experiment [6] (setting [7]); 98% (active) in experiment [6] (setting [8]); 82.3% (active) in experiment [6] (at 50.0 µM).
Turning to `CC(C)N=C(N)/N=C(\N)Nc1ccc2ccc3ccccc3c2c1`, the growth inhibition is 3% in experiment [1] (setting [7]); 99% (active) in experiment [1] (setting [8]); 99.8% (active) in experiment [1] (at 50.0 µM); -9% in experiment [2] (setting [7]); 99% (active) in experiment [2] (setting [8]); 25.1% in experiment [2] (at 50.0 µM). The growth inhibition in experiment [3] (setting [7]) was 12%; in experiment [3] (setting [8]) it was 100% (active); in experiment [3] (at 50.0 µM), 99.7% (active); in experiment [4] (setting [7]), 3%; in experiment [4] (setting [8]), 100% (active); in experiment [4] (at 50.0 µM), 99.5% (active). Moreover, the growth inhibition in experiment [5] (setting [7]) is 27%; in experiment [5] (setting [8]) it was 99% (active); in experiment [5] (at 50.0 µM), 46.3%; in experiment [6] (setting [7]), 41%; in experiment [6] (setting [8]) it was 99% (active); in experiment [6] (at 50.0 µM), 99.7% (active).
For `CC[n+]1ccc(Nc2ccc(NC(=O)c3ccc(Nc4cc[n+](CC)c5ccc([N+](=O)[O-])cc45)cc3)cc2)cc1`, the growth inhibition in experiment [1] (setting [7]) is 84% (active); in experiment [1] (setting [8]) it was 97% (active); in experiment [1] (at 50.0 µM) it was 99% (active); in experiment [2] (setting [7]), 14%; in experiment [2] (setting [8]), 97% (active); in experiment [2] (at 50.0 µM), 99% (active). Further, the growth inhibition is 84% (active) in experiment [3] (setting [7]); 98% (active) in experiment [3] (setting [8]); 99.5% (active) in experiment [3] (at 50.0 µM); 72% (active) in experiment [4] (setting [7]); 96% (active) in experiment [4] (setting [8]); 97% (active) in experiment [4] (at 50.0 µM). For the same compound, the growth inhibition in experiment [5] (setting [7]) is 72% (active); in experiment [5] (setting [8]), 97% (active); in experiment [5] (at 50.0 µM), 99.1% (active); in experiment [6] (setting [7]) it was 82% (active); in experiment [6] (setting [8]) it was 97% (active); in experiment [6] (at 50.0 µM), 97.8% (active).
Turning to `CCN(CC)CC(O)c1cc(-c2ccc(Cl)cc2)nc2cc(Cl)ccc12` (stereo not given), the growth inhibition in experiment [1] (setting [7]) is 2%; in experiment [1] (setting [8]) it was 99% (active); in experiment [1] (at 50.0 µM) it was 98% (active); in experiment [2] (setting [7]), -3%; in experiment [2] (setting [8]), 100% (active); in experiment [2] (at 50.0 µM), 93.9% (active). Also, the growth inhibition is -1% in experiment [3] (setting [7]); 99% (active) in experiment [3] (setting [8]); 99.7% (active) in experiment [3] (at 50.0 µM); -2% in experiment [4] (setting [7]); 99% (active) in experiment [4] (setting [8]); 47.9% in experiment [4] (at 50.0 µM). Further, the growth inhibition was -3% in experiment [5] (setting [7]); 99% (active) in experiment [5] (setting [8]); 78.5% (active) in experiment [5] (at 50.0 µM); 11% in experiment [6] (setting [7]); 99% (active) in experiment [6] (setting [8]); 98.3% (active) in experiment [6] (at 50.0 µM).
In the case of `NC(CS/C(Cl)=C/Cl)C(=O)O` (stereo not given), the growth inhibition is 48% in experiment [1] (setting [7]); 92% (active) in experiment [1] (setting [8]); 92.3% (active) in experiment [1] (at 50.0 µM); 47% in experiment [2] (setting [7]); 96% (active) in experiment [2] (setting [8]); 93.8% (active) in experiment [2] (at 50.0 µM). Moreover, the growth inhibition in experiment [3] (setting [7]) is 34%; in experiment [3] (setting [8]), 94% (active); in experiment [3] (at 50.0 µM), 93.5% (active); in experiment [4] (setting [7]) it was 41%; in experiment [4] (setting [8]), 96% (active); in experiment [4] (at 50.0 µM) it was 92.3% (active). Besides, the growth inhibition is 19% in experiment [5] (setting [7]); 94% (active) in experiment [5] (setting [8]); 89.4% (active) in experiment [5] (at 50.0 µM); 89% (active) in experiment [6] (setting [7]); 97% (active) in experiment [6] (setting [8]); 97.5% (active) in experiment [6] (at 50.0 µM).
In the case of `O=C1/C(=C/c2ccccn2)CCc2ccccc21`, the growth inhibition is 30% in experiment [1] (setting [7]); 94% (active) in experiment [1] (setting [8]); 84.7% (active) in experiment [1] (at 50.0 µM); 17% in experiment [2] (setting [7]); 95% (active) in experiment [2] (setting [8]); 89.5% (active) in experiment [2] (at 50.0 µM). In addition, the growth inhibition in experiment [3] (setting [7]) was 11%; in experiment [3] (setting [8]), 85% (active); in experiment [3] (at 50.0 µM), 83.4% (active); in experiment [4] (setting [7]) it was 32%; in experiment [4] (setting [8]), 92% (active); in experiment [4] (at 50.0 µM), 46.2%. For the same compound, the growth inhibition in experiment [5] (setting [7]) is -8%; in experiment [5] (setting [8]), 98% (active); in experiment [5] (at 50.0 µM), 89.4% (active); in experiment [6] (setting [7]), -15%; in experiment [6] (setting [8]), 97% (active); in experiment [6] (at 50.0 µM), 84.2% (active).
As to `Nc1ccc(Oc2ccccc2)c(Cl)c1`, the growth inhibition in experiment [1] (setting [7]) was 10%; in experiment [1] (setting [8]) it was 91% (active); in experiment [1] (at 50.0 µM), 97.6% (active); in experiment [2] (setting [7]) it was -15%; in experiment [2] (setting [8]), 30%; in experiment [2] (at 50.0 µM), 92.5% (active). Besides, the growth inhibition in experiment [3] (setting [7]) was 4%; in experiment [3] (setting [8]) it was 61%; in experiment [3] (at 50.0 µM), 97.6% (active); in experiment [4] (setting [7]), 3%; in experiment [4] (setting [8]), 60%; in experiment [4] (at 50.0 µM), 93.5% (active). Also, the growth inhibition in experiment [5] (setting [7]) was 69%; in experiment [5] (setting [8]), 52%; in experiment [5] (at 50.0 µM) it was 90.5% (active); in experiment [6] (setting [7]) it was 7%; in experiment [6] (setting [8]), 72% (active); in experiment [6] (at 50.0 µM), 98% (active).
